Reference: ChEMBL document CHEMBL3988442, “University of Dundee, Small-Polar-MMV Screening Library” (2021)
Out of some 48,000 compounds screened, about 13,000 (27%) showed an effect of 50% or more. The list shows a part of the results.

test system: Wolbachia pipientis; experiment: Anti-Wolbachia Cell-Based Screen; format: functional; design: scale not given: in the data most compounds retested in dose-response had high values; conditions: 5 µM

Structure (SMILES)	Percent Effect [%]
CCc1nnsc1C(=O)NCCC1CN(C(C)C)CCO1 (stereo unspecified)	2.098
Cc1ncoc1C(=O)N1C[C@@H]2CN(CC3CC3)CCO[C@@H]2C1	-7.815
CCC(=O)N1CCC2(COCc3cnc(NCc4ccco4)nc32)C1 (stereo unspecified)	102.3
Cc1nnc2n1CCN(C(=O)COCCOc1ccccc1)C2	6.355
Cc1ccc(OCC(=O)NCC(C)C)nc1	0.1298
O=C(CCOc1ccccc1)N1CCC(Nc2cccnn2)CC1	-3.199
O=C(CCc1nc2cccnc2[nH]1)NCc1ccc2c(c1)OCO2	27.54
CN(Cc1cccnc1)C[C@@H]1OC[C@H]2CN(Cc3ccoc3)CC[C@H]21.O=C(O)C(F)(F)F.O=C(O)C(F)(F)F.O=C(O)C(F)(F)F	6.292
Cc1ccc(F)cc1C(=O)NCc1ccc(C(=O)O)o1	7.122
CS(=O)(=O)N1CCC(Oc2ccc(C(=O)NCC3CCC3)cc2Cl)CC1	-2.678
COCc1ncc(-c2nccn2CCN(C)C)cn1	3.066
CCCN(C(=O)c1ocnc1C)C1CCCN(Cc2ccccc2)C1 (stereo unspecified)	-1.253
COc1ccc(CNCc2ccnc(N3CCCCC3)c2)cc1OC	4.647
Cc1ccc(NC(=O)c2nc3c(s2)CCCN3C(C)C)cn1	4.841
N#CCCN(CC1CCOC1)S(=O)(=O)c1c(F)cccc1Cl (stereo unspecified)	4.348
O=C(Cn1nc2c(cc1=O)CCCC2)NC(Cc1ccccc1)C(=O)O (stereo unspecified)	101
OC[C@H]1CCCN1c1nccc(-c2cncnc2C2CCCCC2)n1	101.1
CC(C)CN(C(=O)Nc1cccc(C(=O)N(C)C)c1)C1CC1	4.006
Cc1c(NCC(C)(C)C)cccc1C(=O)N(C)Cc1ncnn1C	4.357
Cc1ccc(CNC(=O)CCN2CCOC(C(F)(F)F)C2)cc1 (stereo unspecified)	-2.283
CC(=O)Nc1ccc([C@@H](O)[C@H]2COCC(=O)N2CC(C)C)cc1	-7.535
CC(C)(NC(=O)c1coc(COc2cccc(F)c2)n1)C(N)=O	11.65
Cc1nn(C)c(C)c1C1CCCN1C(=O)CCc1cscn1 (stereo unspecified)	-3.183

Structure (SMILES)	Percent Effect [%]
COc1ncccc1C(=O)N1CCC2(CC1)CC(OC)CO2.O=C(O)C(F)(F)F (stereo unspecified)	101.4
Cc1cnn(C2CCCN(C(=O)c3sccc3C#N)C2)c1 (stereo unspecified)	1.519
CC(c1nc(C2CC2)no1)N1CCN(Cc2ccccc2F)CC1 (stereo unspecified)	3.653
CC(C)CN1CCC2(Cc3ccccc3NC2=O)C1 (stereo unspecified)	2.79
O=c1[nH][nH]cc1-c1ccnc(NCCN2CCCCC2)n1	112.5
O=C(c1n[nH]c(=O)c2ccccc12)N1CCCCC1c1ccn[nH]1 (stereo unspecified)	-2.968
Cc1noc(C)c1CN1C[C@@H](NS(=O)(=O)N(C)C)[C@H](C(C)C)C1	-5.186
Cc1ncsc1C(=O)NCCN1CCCCCC1=O	95.46
CN(CC(=O)N1CCC(Oc2ccc(C(F)(F)F)cn2)CC1)S(C)(=O)=O	103.2
Cc1ccc(-n2nc(C)c3c(C)cc(OCC(=O)NC(C)C)nc32)cc1	109.8
Cc1cc(CN2Cc3ccccc3CC2c2nnc(C)o2)no1 (stereo unspecified)	108.3
O=C(N[C@@H]1CN(c2ncc(F)cn2)[C@@H]2COC[C@@H]21)c1cscn1	-1.705
CCc1nc(C2CCCN2CCCS(=O)(=O)c2ccccc2)no1 (stereo unspecified)	0.9329
O=C(C1CCCc2[nH]ncc21)N1CCCCCC1 (stereo unspecified)	7.18
COc1ccccc1OCCC(=O)N1CCCC1Cn1cc(C)cn1 (stereo unspecified)	-7.788
CC(C)NC(=O)c1nnn(-c2cccc(C(F)(F)F)c2)c1C1CC1	8.497
CN(C)S(=O)(=O)c1ccc(CSCC(=O)NC(C)(C)C)o1	-7.197
CC(C)n1cc2cc(NC(=O)Cn3cnnn3)ccc2n1	0.8884
CSC1=Nc2c(cnn2-c2ccc(C)cc2)C2=NCCCN12	111.5
COc1cccc(OCC2CCCN(C(=O)c3cc(C)n[nH]3)C2)c1 (stereo unspecified)	-67.83
Cc1c(-c2ccccc2)ncn1CCCNc1cccnc1	-10.09
O=C1NCC2(CCCN(C(=O)c3ccc4c(c3)OCCO4)CC2)O1 (stereo unspecified)	12.75
CC(C)C(C(=O)NC1CCOCC1)n1cnc2cc(F)c(F)cc21 (stereo unspecified)	3.744

Structure (SMILES)	Percent Effect [%]
O=C(c1ccsc1)N1C[C@@H]2CCN(C(=O)c3cccc(F)c3)[C@@H]2C1	-29.62
Cc1cc(C(=O)N2C[C@H]3CC[C@@H]2CN(C(=O)c2ccncc2)C3)cs1	-9.465
CCN1C(=O)CC[C@@H]2N(C(=O)CCn3nccc3C)CCCC[C@@]21C	96.02
Cc1ccc(N2CCC3(CC2)COCCN(c2nccs2)C3)nn1.O=C(O)C(F)(F)F.O=C(O)C(F)(F)F	108.8
CC1(Cc2ccc(Cl)cc2)Cc2cc(CCC(=O)O)ccc2O1 (stereo unspecified)	128.5
CC(C)c1ccc(O)c(C(=O)NCc2nncn2C)c1	-11.21
COc1cc(OC)cc(C2NC(=O)CN2Cc2ccc(Br)cc2)c1 (stereo unspecified)	85.78
CN(Cc1ccc(F)cc1)C(=O)CN1CCCCC1Cn1cncn1 (stereo unspecified)	-13.17
CNC(=O)CN1CCO[C@H]2CN(CC3CCOC3)C[C@H]21.O=C(O)C(F)(F)F.O=C(O)C(F)(F)F (stereo partly specified)	19.99
CC1CCCCN1C(=O)c1cn(-c2ccc(C(F)(F)F)cn2)nn1 (stereo unspecified)	-15.67
O=C(O)[C@@H]1CN(Cc2ccc3nsnc3c2)C[C@H]1c1cccnc1	-24.04
O=C(c1cnc2c(c1)CCC2)N1CCCC(CO)(CC2CC2)C1 (stereo unspecified)	-2.632
CN(Cc1ccccc1)CC(O)Cn1cnc2ccsc2c1=O (stereo unspecified)	-0.02665
Fc1ccc(CN2CCCC3(COCCN(Cc4c[nH]nn4)C3)C2)cc1.O=C(O)C(F)(F)F.O=C(O)C(F)(F)F (stereo unspecified)	-5.043
Cc1occc1CNC(=O)C1(C)CCCN(C(=O)c2ccccc2)C1 (stereo unspecified)	10.24
Cc1ccc(NC2CCN(C(=O)Cn3nc(C)cc3C)CC2)nn1	-9.924
CC(NC(=O)N(C)Cc1ccncc1)c1cn(-c2ccccc2)nn1 (stereo unspecified)	-5.138
CN(C)CCNC(=O)c1cc(-c2cnc(N(C)C)nc2)cn1CC1CC1	102.4
Cc1ccc(CC(=O)N2C[C@@H](CN(C)C)[C@@H](CO)C2)cc1C	-3.019
c1cnn(CC2CCCCN2Cc2cn3ccsc3n2)c1 (stereo unspecified)	2.763
O=C(NCCC(=O)N1CCCCCC1)c1c(O)cc(F)cc1F	4.152
CN1CC2(CCCN(Cc3ccc(Oc4ccccc4)cc3)C2)OC1=O (stereo unspecified)	64.08
CCn1cnnc1C1CCN(C(=O)c2cccc(N(C)C)c2)CC1	182

Structure (SMILES)	Percent Effect [%]
Cc1ccc(N2C[C@H](C(=O)N3CCOCC3)[C@@H]3CCO[C@@H]3C2)nn1	-2.103
COCC1CN(Cc2ccoc2)Cc2cn(CC3CCOCC3)nc21 (stereo unspecified)	-9.673
Cc1ccc(S(=O)(=O)NC(=O)CCOCc2ccccc2)s1	4.537
CC(C)c1cc(CNC(=O)NCc2cccc(N3CC=CC3)c2)on1	1.94
CO[C@@H]1CCN(Cc2ccc(C)o2)[C@H]1Cc1ccccc1.O=C(O)C(F)(F)F	10.3
CCc1ccc(CNc2cc(-c3ccoc3C)nn2CCO)o1	-16.42
CC(C(=O)Nc1cnn(CC(N)=O)c1)c1ccc(Cl)s1 (stereo unspecified)	-7.657
CC(C)[C@H](N)CC(=O)Nc1nc(-c2cnc(N3CCOCC3)nc2)cs1.Cl	116.3
Cc1nnc(CN(C)CC2CCCN2c2cccnn2)o1 (stereo unspecified)	-3.082
O=C(c1[nH]nc(C2CC2)c1Cl)N1CCN(S(=O)(=O)c2ccccc2)CC1	-6.506
Cc1ccc(CNC(=O)Nc2nncs2)n1C	-4.226
CCOC(=O)N1CCN(c2nc(NC3CC3)c3ccccc3n2)CC1.Cl	12.46
O=C(Cc1ccsc1)N1C[C@H]2CCC[C@@]2(COCc2ccccn2)C1	101.3
O=c1[nH]c(=O)n(CC(O)c2ccc(F)cc2F)cc1Cl (stereo unspecified)	-0.7239
CCn1c(=O)n(CC)c2cc(S(N)(=O)=O)ccc21	88.83
CN1CC2(CCN(C(=O)COc3ccc(Cl)cc3Cl)CC2)OC1=O	-5.539
CCN(CC)C1COc2c(cc(Br)c(C)c2C)C1=O (stereo unspecified)	131.7
Cc1ccc(C)c(CS(=O)(=O)CC(=O)Nc2ccc(F)cc2F)c1	-7.067
CCCn1ncc2c(C(=O)Nc3n[nH]c(SC)n3)cc(C3CC3)nc21	6.515
COCCN1CCC(NCc2cc(F)ccc2F)C1 (stereo unspecified)	105
O=C(NCc1cccnc1)NC1CCCN(c2ncccn2)C1 (stereo unspecified)	12.61
O=C(O)C(F)(F)F.O=C(O)C(F)(F)F.O=C(O)C(F)(F)F.c1cncc(C[C@H]2[C@H](N3CCOCC3)CCN2Cc2nccs2)c1	6.166
